# Results: PubChem BioAssay (NCI)
# The panel holds about 83,000 compounds, 20% with a hit somewhere; the sample as a whole holds those more often.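 Results are percent growth after 48 hours of single-concentration exposure. 100 means growth as in untreated cells, lower positive values show inhibition; negative values down to -100 show cell death.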 A number with no mark means an inactive call. Activity calls are given as the source filed them. How the source made its calls: active means growth percent below 10; inactive means the rest.
# System: 786-0 renal
# Assay: NCI-60 one-dose screen, 48 h (100 = growth as untreated, 0 = no growth, -100 = all killed)
# Settings: 10 µM unless noted
row,SMILES,growth
1,O=c1oc2ccccc2c(Cl)c1Cl,47.3%
2,O=C1NC(=Nc2ccc(Cl)cc2)S/C1=C\c1cn(-c2ccccc2)nc1-c1ccccc1,85.5%
3,COc1ccccc1NC(=O)N/C(N)=N/c1nc2ccccc2s1,40.2%
4,Cc1ccc(NS(=O)(=O)c2ccc3c(c2)C2OCCC2C(c2ccc(C(=O)C(C)C)cc2)N3)cc1C (configuration not stated),58.9%
5,N#Cc1c(N)nc2c(C#N)c(NC(=O)c3ccccc3)nn2c1-c1ccccc1,102%
6,COc1cccc(Nc2nccc(Nc3ccc4[nH]ncc4c3)n2)c1,-12.5% (active)
7,C[C@H]1[C@H]2[C@H]3CC[C@@H]4[C@@]5(C)C/C(=C/c6ccco6)C(=O)C(C)(C)[C@@H]5CC[C@@]4(C)[C@]3(C)CC[C@]23CO[C@]1(C)[C@@H](C(=O)/C=C\c1ccco1)C3,104%
8,O=C(NCCCNc1cc(-c2cn(-c3ccccc3)nc2-c2cccc(O)c2)ccn1)c1ccccc1,-29.8% (active)
9,COc1ccc(-c2csc(C3=C(O)CN(CCCN4CCCC4=O)C3=N)n2)cc1OC,99.3%
10,CCCCCc1nc2c(c3c1CCCC3)CCCC2,85%
11,Clc1cccc(Cl)c1/C=C/c1cc(/C=C/c2c(Cl)cccc2Cl)[nH]n1,23.1%
12,COC(=O)c1c2c(c(C)[n+]([O-])c1C)C(=O)C(NCc1ccc(F)c(Cl)c1)=CC2=O,-93.5% (active)
13,Cc1c(C)c2c(c(C)c1OCC(=O)O)CC[C@@](C)(CCC[C@@H](C)CCC[C@@H](C)CCCC(C)C)O2,-46.4% [50 µM] (active)
14,c1c[nH]c(CNC2CCCCC2)c1,112%
15,NC(=O)c1ccc[n+](Cc2ccc(Cl)cc2Cl)c1,94.7%
16,Cc1ccc(Cl)c(NS(=O)(=O)c2ccc(-c3cnc(C4CC4)o3)cc2)c1,27.8%
17,Cc1ccc(-c2cc3c(cc2O)C2CCCCC2(N2CCOCC2)O3)cc1 (configuration not stated),108%
18,CC1=C([Se]CC(OC(=O)CC[Se]c2ccccc2)C(=O)NCCCCCC(=O)OCc2ccccc2)C(=O)c2ccccc2C1=O (configuration not stated),58.2%
19,COc1cc(-c2nn(-c3ccccc3)cc2-c2ccnc(NCCNS(=O)(=O)c3ccc(Cl)cc3)n2)ccc1Cl,28.9%

row,SMILES,growth
1,CC1=C(SCCC(=O)OC(C[Se]C2=C(C)C(=O)c3ccccc3C2=O)C(=O)NCCCCCC(=O)OCc2ccccc2)C(=O)c2ccccc2C1=O (configuration not stated),40.1%
2,OC(c1cccc(-n2ccc(C(F)(F)F)n2)c1)c1cnccc1NC1CCCCCC1 (configuration not stated),28.9%
3,O=C(Nc1cccc(Oc2nnc(Cl)c3ccccc23)c1)Nc1ccc(Cl)c(C(F)(F)F)c1,-42.8% (active)
4,Cc1cc(NCCCCNc2ccnc3cc(Cl)ccc23)nc(Nc2ccc(C(=O)N3CCCC3)cc2)n1,68.4%
5,N=C1C(c2nc(-c3ccc(Br)cc3)cs2)=C(O)CN1Cc1cccnc1,35.2%
6,O=C(Nc1cccc(Cl)c1)c1cc(N=Nc2ccc([N+](=O)[O-])cc2Cl)ccc1O,59.1%
7,Cc1cccc(Cc2cnc(NC(=O)/C=C/c3ccco3)s2)c1,36%
8,CNC(=O)NCC1OC(n2cnc3c(NC(=O)Nc4ccccc4)ncnc32)C(O[Si](C)(C)C(C)(C)C)C1CC(=O)N(C)OC (configuration not stated),47.4%
9,CCN1C(=O)N(CC)C2Nn3c(s/c(=C\c4ccc(Cl)cc4Cl)c3=O)=NC21 (configuration not stated),34%
10,CCN(CC)CCCCCCNc1cc(OC)c(Cl)c2cccnc12,73.9%
11,c1csc(-c2c3ccc(=[N+]4CCCCC4)cc-3oc3cc(N4CCCCC4)ccc23)c1,-92.5% (active)
12,COc1ccc(NC(=O)c2nc(-c3cc(OC)c(OC)c(OC)c3)n(-c3cccc4ccccc34)n2)cc1OC,31.8%
13,O=C(Cc1ccc(F)c(F)c1)Nc1cc(C2(C(F)(F)F)CC2)nn1Cc1ccccc1,12.1%
14,N=c1sc(Cc2ccc(Cl)cc2)cn1CC(=O)c1ccc(F)cc1,86.5%
15,COc1ccc(S(=O)(=O)NCCNc2nccc(-c3c(-c4cccc(F)c4)nc4sccn34)n2)cc1,43.1%
16,COc1ccc2c(c1)O/C(=C\c1cccc(OCC(=O)Nc3nc4ccccc4s3)c1)C2=O,92.2%
17,Cc1c(C(=O)OC(=NC2CCCCC2)NC2CCCCC2)sc2c1c(=O)nc1c(C#N)n[nH]n12,92%
18,COc1ccc(-c2nc(SC(C)C)nc(NNC(N)=S)c2C#N)cc1,85%
